Records with an inconclusive call do not appear. Some structures have more than one record in an assay (separate samples or runs), and their calls can disagree. Activity calls are given as the source filed them. How the source made its calls: active means hit-call score of the fitted dose curve at least 0.9, where 1 is the maximum; inconclusive means response in the unintended direction; inactive means score below 0.9.

As a reminder, the AC50 is the concentration at which the activity in the assay is half-maximal.

Glucocorticoid receptor (Homo sapiens), sequence (P04150 whole entry, looked up): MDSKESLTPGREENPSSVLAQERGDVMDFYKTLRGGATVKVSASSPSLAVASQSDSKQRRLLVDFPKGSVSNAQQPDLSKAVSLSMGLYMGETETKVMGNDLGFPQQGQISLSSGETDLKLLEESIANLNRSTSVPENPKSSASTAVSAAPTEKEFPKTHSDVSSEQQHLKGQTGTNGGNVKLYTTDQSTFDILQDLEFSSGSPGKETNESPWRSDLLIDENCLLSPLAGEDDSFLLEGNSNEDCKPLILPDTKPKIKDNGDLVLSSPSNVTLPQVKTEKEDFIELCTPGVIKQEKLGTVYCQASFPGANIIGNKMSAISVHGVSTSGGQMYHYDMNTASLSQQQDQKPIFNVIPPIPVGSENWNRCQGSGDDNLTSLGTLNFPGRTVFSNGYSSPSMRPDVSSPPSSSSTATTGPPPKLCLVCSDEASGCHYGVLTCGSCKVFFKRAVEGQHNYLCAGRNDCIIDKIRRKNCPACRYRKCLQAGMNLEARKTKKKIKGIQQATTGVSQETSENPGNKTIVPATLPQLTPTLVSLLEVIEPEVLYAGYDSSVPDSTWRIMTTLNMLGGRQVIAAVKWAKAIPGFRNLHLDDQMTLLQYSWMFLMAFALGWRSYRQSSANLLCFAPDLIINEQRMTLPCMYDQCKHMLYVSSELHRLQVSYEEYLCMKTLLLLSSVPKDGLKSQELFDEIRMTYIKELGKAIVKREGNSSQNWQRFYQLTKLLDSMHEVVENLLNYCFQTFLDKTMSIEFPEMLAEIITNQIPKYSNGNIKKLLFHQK

The target in this experiment is Glucocorticoid receptor (Homo sapiens) (UniProt P04150). Briefly: NVS_NR_hGR: NovaScreen (NVS) Nuclear Receptor Binding Assay for human Glucocorticoid Receptor (GR) (AID 2283363). The protocol:
NVS_NR_hGR is a biochemical, single-readout assay that uses extracted gene-proteins in a cell-free assay. Measurements were taken 16 hours after chemical dosing in a 96-well plate.NVS_NR_hGR is one of one assay component(s) measured or calculated from the NVS_NR_hGR assay. It is designed to make measurements of radioligand binding, a form of binding reporter, as detected with scintillation counting signals by Filter-based radiodetection technology.Data from the assay component NVS_NR_hGR was analyzed into 1 assay endpoint. This assay endpoint, NVS_NR_hGR, was analyzed in the positive analysis fitting direction relative to DMSO as the negative control and baseline of activity. Using a type of binding reporter, loss-of-signal activity can be used to understand changes in the binding as they relate to the gene NR3C1. Furthermore, this assay endpoint can be referred to as a primary readout, because the performed assay has only produced 1 assay endpoint. To generalize the intended target to other relatable targets, this assay endpoint is annotated to the nuclear receptor intended target family, where the subfamily is steroidal.
Binding assays used specific radioligands (tritiated, iodinated) with non-radioactive competitive displacement ligands in agonist or antagonist protocols (as indicated) and various reference compounds and inhibitors to titrate specific binding to receptors and transporters. Most enzyme assays (CYPs, kinases, phosphatases, proteases, HDACs) used recombinant protein and specific substrates (fluorescence mostly, some colorimetric and radioactive) and inhibitors, followed by a biochemical separation of substrate and product. All assays for the biochemical HTS were initially run in duplicate at a single concentration (10 uM for CYP450 assays and 25 uM for all others). […] Each assay was run with positive and negative controls, and concurrent controls on every plate. The follow-up (secondary) screen tested active chemical-pairs in concentration series, as well as a few additional assays not tested in the primary screen, some selected negative inactives, and several cases re-run in the concentration series for confirmatory purposes.
With `CC1=NN(c2ccc(S(=O)(=O)O)cc2)C(=O)C1N=Nc1ccccc1` (configuration not stated), the AC50 was 12.8 µM (active). With `CO[Si](CCCS)(OC)OC`, the outcome was inactive. On the same count and under the same terms, under `CCCC(CC)c1ccccc1` (configuration not stated) stands “inactive”; under `CC(C)[N+](C)(CCOC(=O)C1c2ccccc2Oc2ccccc21)C(C)C`, “inactive”. Same read-out and setting: under `C=C(C)C1CC=C(C)CC1` (configuration not stated) stands “inactive”. In the case of `CCCCC(=O)O`, the AC50 is 8.11 µM (active) and the molecule was called inactive. On to `CCOC(=O)/C=C\C(=O)OCC`, for which the molecule was called inactive.

Turning to `CCCCCCCCCC[N+](C)(CCCCCCCCCC)CCC[Si](OC)(OC)OC`, the result was inactive. Still for that read-out and setting: the same measure for `CCCCCCOc1ccc(N)cc1`: “inactive”.

In the case of `CCc1cccc(CC)c1`, the call was inactive. In the case of `CCCCCCCOC(=O)c1ccc(O)cc1`, the AC50 was 7.77 µM (active). Consider `O=C(O)c1cc(O)c2ccccc2c1O`, for which the AC50 was 9.52 µM (active). Same read-out and setting: the same measure for `CC/C=C\C/C=C\C/C=C\CCCCCCCC(=O)OC`: 8.39 µM (active); for `C=C1C[C@H]2[C@@H]3C=C(C)C4=CC(=O)CC[C@]4(C)[C@H]3CC[C@]2(C)[C@@]1(OC(C)=O)C(C)=O`: 0.00144 µM (active). Take `O=S(=O)(O)c1ccc(N=Nc2c(O)ccc3ccccc23)cc1`: the concentration at half-maximal activity (AC50) was 17.2 µM (active). Turning to `O=c1c(O)c(-c2ccc(O)cc2O)oc2cc(O)cc(O)c12`, the AC50 was 25 µM (active).

The values above are taken from PubChem BioAssay (EPA / NIEHS).
